Screening results: PubChem, Broad Institute
ID4 binder: binders of human ID4 protein, primary screen, biochemical, small molecule microarray, single point | Flag-ID4 binding, fluorescence F/B | calls only | 1.2% of 31,000 active; call rule not given here;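 also: a binder raises fluorescence above local background on the spot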
STK33 inh: STK33 kinase inhibitors, primary screen, biochemical, luminescence, ADP-Glo, MBP substrate | Serine/threonine-protein kinase 33 (Homo sapiens), Q9BYT3 | inhibition, % at 12.5 µM | 0.44% of 27,000 active; in the data active = inhibition above about 20%
An asterisk follows results filed as active; i = inactive; x = no result given. Only some compounds are listed: those with a hit (about 1.1% of all), similar ones and a draw of the others.

SMILES	ID4 binder	STK33 inh
CC1(C)C(=O)C=C[C@@]2(C)C1C(=O)C(=O)[C@]1(C)C2CC[C@@]2(C)[C@H](c3ccoc3)C[C@H]3O[C@]321 (some centres not stated)	x	-8
CCCCC/C=C/C/C=C/C/C=C/C/C=C/CCCC(=O)Nc1ccc(O)cc1	i	x
CCN1CC2(COC(=O)c3ccccc3N3C(=O)CC(C)C3=O)CCC(OC)C34C5CC6C(OC)CC(O)(C5C6OC)C(O)(C(OC)C23)C14 (configuration not stated)	i	x
CC(C)(O)/C=C/C(=O)[C@](C)(O)C1[C@H](O)C[C@@]2(C)[C@@H]3CC=C4C(CC(=O)C(=O)C4(C)C)[C@]3(C)C(=O)C[C@@]12C (some centres not stated)	i	x
CN[C@@H]1C[C@@]2(C)O[C@@H]([C@@H]1OC)n1c3ccccc3c3c4c(c5c6ccccc6n2c5c31)C(=O)NC4	x	131*
CCn1cnc2c(Nc3cccc(Cl)c3)nc(N[C@@H]3CCCC[C@@H]3N)nc21	x	62*
